Data from publication PMC12136788.
Whole data set: some 5,800 sequences, median “enrichment r” near 0.68, cut for the highest 2% near 11. Only a selection was taken, and the highest values are over-represented in it overall.

T1: UNK ZnF1-6 (called full-length) (human, UniProt Q9C0B0 30-357)
T1 sequence: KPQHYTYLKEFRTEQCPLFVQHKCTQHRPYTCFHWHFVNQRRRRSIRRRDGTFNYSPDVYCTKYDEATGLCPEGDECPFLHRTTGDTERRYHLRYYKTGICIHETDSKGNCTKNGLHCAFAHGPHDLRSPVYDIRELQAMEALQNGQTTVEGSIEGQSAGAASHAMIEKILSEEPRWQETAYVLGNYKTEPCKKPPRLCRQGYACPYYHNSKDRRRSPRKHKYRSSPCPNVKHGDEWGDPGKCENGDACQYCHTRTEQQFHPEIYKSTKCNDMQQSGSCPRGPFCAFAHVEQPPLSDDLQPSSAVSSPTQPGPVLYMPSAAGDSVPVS

B1: chr15:93027272:93027374:+|3pUTR|ENSG00000173575|unk|total|mutant (ssRNA)
RNA: GGGAGUUCUACAGUCCGACGAUCCCAGGAAUCUGUGAGGAUGGUAUUCCCUGGAGUCUGGCUUUGAAAGAUUUCAUUGUUGGCCGAAAUAACAGGUUGAGAAAGAGGGAGUCCGCAUCACCUAAAACCUGCACGUGAACAAGGCAACAGAGGAUUGAGCAUCA
B2: ENSG00000141127:stop:overlap|stop_codon|ENSG00000141127|stop_codon|NA|stop_codon (ssRNA)
RNA: GGGAGUUCUACAGUCCGACGAUCAUUCAUCAUGUAUGGAGCUAUCAAAGAAAAUUGCAGACUUUUUCCCCCUUUCUCUUCUCUAGGCGGCUAGGGGUGGAGAUGGGCAAAGUGCAGGUUUACCAGGAACCUAACAGAGAAACACAACAGAGGAUUGAGCAUCA
B3: chr22:31279490:31279591:+|3pUTR|ENSG00000182541|msi1|total|mutant (ssRNA)
RNA: GGGAGUUCUACAGUCCGACGAUCAGCAGCUUGGGCUGGGAAGAGGUGGUGGCAGAGUCUCAAAGCUGAGAUGCUGAGAGAGACCGCUCCCUGAGCUGGGCCAUCUGACUUCUACCUCCCAUGUUUGCUCUCCCAACUCAUCCGCAACAGAGGAUUGAGCAUCA
B4: chr5:43295829:43295944:-|CDS|ENSG00000112972|unk|total|mutant (ssRNA)
RNA: GGGAGUUCUACAGUCCGACGAUCAAUAUCCCCGCUUUAUUCUAAAGUCAAACUUUAAAAUUUCAUGGCUUAUAUGAAUUUCACCGUUUCCUUGGACUUCUCUUUCAGAGGGAAAUGAUAAAGAUUUUACCUUGAAUGAUUUUGCAACAGAGGAUUGAGCAUCA
B5: chr12:76028505:76028606:-|3pUTR|ENSG00000139289|msi1|total|mutant (ssRNA)
RNA: GGGAGUUCUACAGUCCGACGAUCAAGUCUUGGUCAGUAUUUUUCCAGCAUUUAAAUUGAAACGGUCAGUAUCCGACCACUGCCCGGUUAUGCCGUCAAGAAAUAAAAACCGAAUUACAUGCUACAGAUGUCUUUAUUCUCCUUCAACAGAGGAUUGAGCAUCA
B6: ENSG00000198589:be:win_5851|CDS|ENSG00000198589|bound_else_gene|NA|bound_elsewhere_windowed (ssRNA)
RNA: GGGAGUUCUACAGUCCGACGAUCACUCAACUAAUCCAGAAAAUUAUCAACAUUCUCACAGACAAGCAUGGAGCCUGGGGAAAUUCUGCAGUGAGUCGUCCUCUUGAGUUCUGGCGCCUUGACUACUGGGAAGAUGACUUGCGGCAACAGAGGAUUGAGCAUCA
B7: chr19:14961309:14961997:-|three_prime_utr|ENSG00000105143|control|control|control (ssRNA)
RNA: GGGAGUUCUACAGUCCGACGAUCGAUUCACUUACCCACUCACCAACUCAUUCAUUCAUGUCUUUCUGGGAUGAUUUCAUCACUAGUUGACUUCCUUGUUCAUCUGUUCAUUCAUUCAUUCUUCUAUGCAUUGGUUAGUUCAUGCAACAGAGGAUUGAGCAUCA
B8: chr15:60347444:60347559:-|3pUTR|ENSG00000182718|msi1_unk|total|mutant (ssRNA)
RNA: GGGAGUUCUACAGUCCGACGAUCUAACAGUCCCCGUGGCCAUCCCUGUGAGGGUGACGUCCGCAUUACCCCCAACCUCAUUUCCGUUGCCUAAGCAUUGCCUGGCCUUCCUGUCCCGUCUCUCCUGUAAGCCAAAGAAAUGAACAACAGAGGAUUGAGCAUCA
B9: chr16:5044585:5044836:-|CDS|ENSG00000153446|control|control|control (ssRNA)
RNA: GGGAGUUCUACAGUCCGACGAUCGAGUAGCUGGGACUACAGGAGCGUGCCACCAUACCUGGCUAAUUUUUAUAUUUUUUUAGUAGAGACAGGGUUUCAUCAUGUUGCUCAUGCUGGUCUCGAACUCCUGAUCUCAAGAGAUCCCAACAGAGGAUUGAGCAUCA
B10: chr5:144162273:144162391:-|CDS|ENSG00000145817|unk|total|mutant (ssRNA)
RNA: GGGAGUUCUACAGUCCGACGAUCCCCACCGGCUGGCAAAAUCCAGUUUGGCUAUGUAUACGGGAUCAGUGCAAUUGGAUGUCCCGGAAUGUUUUGUUUAUUAAACUUAAUGAGUAUGACAGGUGUUUCAUUUGGUUGUGUGGCCAACAGAGGAUUGAGCAUCA
B11: chr5:72990507:72990614:+|CDS|ENSG00000157107|unk|FALSE|unique (ssRNA)
RNA: GGGAGUUCUACAGUCCGACGAUCGUAUGGGAUGUAUUCAAAACAUCUACAGAGAAAUUAGCAAAUUGUCACUUGGAUCUUGUUAGAAAAUUACAAGAAUUAAUAAAGGAAGUUCAGAAGUAUGGAGAAGAACAAGUAAAGUCUCAACAGAGGAUUGAGCAUCA
B12: chr2:11642538:11642650:+|3pUTR|ENSG00000196208|unk|total|mutant (ssRNA)
RNA: GGGAGUUCUACAGUCCGACGAUCCGAAGAGUUGAUGUCAAUCUUUUUUUCCUAAGAAAAAAAGUCCGCGAGUAUUAAAUAUUCCGAUCAAUGUUUAUAAAAUGAUUACUUUGUAUAUCUCAUUAUUCCUAUUUUGGAAUAAAACAACAGAGGAUUGAGCAUCA
B13: chr4:185586528:185586629:-|3pUTR|ENSG00000154556|msi1|FALSE|unique (ssRNA)
RNA: GGGAGUUCUACAGUCCGACGAUCAUCCAUAUGAUAUGUUGUACAUUUUAUGGAAAUGUAAUAGAAUCUCACACAUUAUUUUAUAGAAAUAGAGUACAGAAGCAUCACAAGUAUUAAAGUUGGUUUUAGCAAGGAUUAGGAUUACAACAGAGGAUUGAGCAUCA
B14: chr3:11557766:11557867:-|3pUTR|ENSG00000144560|msi1|total|mutant (ssRNA)
RNA: GGGAGUUCUACAGUCCGACGAUCCUGGACUGCAGACUCUACCAAUCACGGGCAUUUUAUCUUCUCUGAACACUGCAGUUUGUCCGACCCGAGCUGAGGUUGGAGGAUUCCACCGUGCUUUAAACGUGAUGCAUGUUUUAAUGGCAACAGAGGAUUGAGCAUCA
B15: ENSG00000136451:be:win_3151|3pUTR|ENSG00000136451|bound_else_gene|NA|bound_elsewhere_windowed (ssRNA)
RNA: GGGAGUUCUACAGUCCGACGAUCUGAGACAGACUUCCUACAUCAGGGACAGGUAUCUGUGUGUCAUUAUACAAAACAGUUCUAGGGGGUUGAACUACAUAGUAAAAAAAUAAAAUAAAUAGUACUUAGUGUAAAAUAAUUUUACAACAGAGGAUUGAGCAUCA
B16: ENSG00000136451:be:win_3251|3pUTR|ENSG00000136451|bound_else_gene|NA|bound_elsewhere_windowed (ssRNA)
RNA: GGGAGUUCUACAGUCCGACGAUCCUUAGUGUAAAAUAAUUUUAUAAAUGAUCUUUUGUACUUUAGGACAUUAAAUUGUACAACUUUUGUAUAUAUAAAAGCUUAGGAACUUUCUGUUUAGCAGGAAGGCAACACAUUCCUACACAACAGAGGAUUGAGCAUCA
B17: chr17:57972098:57972209:-|3pUTR|ENSG00000136451|unk|FALSE|bound_elsewhere (ssRNA)
RNA: GGGAGUUCUACAGUCCGACGAUCCUAGAAUGUGGUUGUCAGAACCCUGAAAGUAUUAGUUCUAAAAAAAAAAAGAUAUAUACUAGAAGUAAUUGUUUUAUCAAUUCAUUGUAUAAUAAACAGGAGUGAGACUUCAUUGUAUGACAACAGAGGAUUGAGCAUCA
B18: ENSG00000136451:be:win_3101|3pUTR|ENSG00000136451|bound_else_gene|NA|bound_elsewhere_windowed (ssRNA)
RNA: GGGAGUUCUACAGUCCGACGAUCUUCCAUUUAUACCCUACUGUGUCAGUUCAAGCAUCAAAAUACCUUGCAUCUGAGACAGACUUCCUACAUCAGGGACAGGUAUCUGUGUGUCAUUAUACAAAACAGUUCUAGGGGGUUGAACAACAGAGGAUUGAGCAUCA
B19: chr15:60490033:60490134:-|3pUTR|ENSG00000069667|unk|FALSE|unique (ssRNA)
RNA: GGGAGUUCUACAGUCCGACGAUCUGCUGGAUUUGGGACAUGCUUUUCUCUUUAAAUACAUAAUAUCAUUAUAUAAAUUAUUCUAGAGUGUAUUUAAUUAGGAUAAAAUUACUUCCUUAGUAUGGAUAUUUGACAUCUAUAGGGCAACAGAGGAUUGAGCAUCA
B20: ENSG00000136451:be:win_3201|3pUTR|ENSG00000136451|bound_else_gene|NA|bound_elsewhere_windowed (ssRNA)
RNA: GGGAGUUCUACAGUCCGACGAUCAACAGUUCUAGGGGGUUGAACUACAUAGUAAAAAAAUAAAAUAAAUAGUACUUAGUGUAAAAUAAUUUUAUAAAUGAUCUUUUGUACUUUAGGACAUUAAAUUGUACAACUUUUGUAUAUCAACAGAGGAUUGAGCAUCA
B21: chr3:129431351:129431457:-|3pUTR|ENSG00000129071|unk|total|mutant (ssRNA)
RNA: GGGAGUUCUACAGUCCGACGAUCACUUCAAAAAAGCUUAAUUAAGUACAACCAACCACCUUUCCAGCCACCGAGAUUUUAAUCCGCCCAACCCGAAGCCCCGUGUGUGUGCUUUCUUAAUGUGUGUGCCAAUGGUGGAUCUUUCAACAGAGGAUUGAGCAUCA
B22: chr11:61873518:61873813:-|three_prime_utr|ENSG00000221968|control|control|control (ssRNA)
RNA: GGGAGUUCUACAGUCCGACGAUCCCCUCACAUGUGUAUUCAGCAGCCCUAUGGCCUUGGCUCUGGGCCUGAUGGGACAGGGGUAGAGGGAAGGUGAGCAUAGCACAUUUUCCUAGAGCGAGAAUUGGGGGAAAGCUGUUAUUUCAACAGAGGAUUGAGCAUCA

The binders below were run against T1, UNK ZnF1-6 (called full-length) (assay: nsRBNS (natural sequence RNA bind-n-seq); RBNS binding buffer (assumed for nsRBNS): 25 mM Tris pH 7.5, 150 mM KCl, 3 mM MgCl2, 0.01% Triton X-100, 500 ug/ml BSA, 20 U/ml SUPERase-In, 4 C; UNK is unkempt and MSI1 is Musashi-1; names of the RNAs are library labels; protein concentration not given here; high values mean tight binding).

Binder | binding signal
B1 | 0.486 enrichment R
B2 | 0.392 enrichment R
B3 | 0.701 enrichment R
B4 | 0.421 enrichment R
B5 | 0.271 enrichment R
B6 | 0.85 enrichment R
B7 | 0.569 enrichment R
B8 | 0.662 enrichment R
B9 | 2.13 enrichment R
B10 | 0.596 enrichment R
B11 | 3.86 enrichment R
B12 | 0.544 enrichment R
B13 | 11.6 enrichment R
B14 | 0.682 enrichment R
B15 | 44 enrichment R
B16 | 6.05 enrichment R
B17 | 4.83 enrichment R
B18 | 0.463 enrichment R
B19 | 4.69 enrichment R
B20 | 96.7 enrichment R
B21 | 0.636 enrichment R
B22 | 1.12 enrichment R
